This is a sample that favours compounds with a hit; in the whole collection about 7.4% have one here.
NPC1 prom act – activates the NPC1 promoter; Huh7 NPC1 promoter luciferase reporter, 24 h; Potency, µM (series often up to 9.22 µM), inactives show at the top dose activation, most hits filed as activators; 320,000 tested, 2.4% active; further: % of control where 0% means no effect; nearly all actives have a fitted effect of over 60% in size
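Huh7 reporter cells (NPC1 promoter driving luciferase) are dosed with compound for 24 h at 37 °C, 5% CO2; luciferase detection reagent is then added and luminescence measured after 10 min at ambient temperature.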
ELG1 genotoxic – genotoxicity induction in ELG1-luciferase HEK293T cells; Potency, µM (highest dose often 46 µM), for the others: top-dose activity change, positive = activation, most hits filed as activators; AID 504466; HEK293T ELG1-luciferase reporter, luminescence, 16 h; 330,000 tested, 1.3% active; further: % of control where 0% means no effect; nearly all actives have a fitted effect of over 60% in size
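ELG1-luciferase HEK293T cells, 2,000/well; compound pinned in; 16 hr, 37 °C, 5% CO2; ONE-Glo, 30 min RT; luminescence on CCD imager.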
SMN2 splice up – SMN2 splice variant enhancement | HEK293 SMN2-luciferase splicing reporter, luminescence, 30-36 h | Potency, µM (top dose mostly 46.1 µM), without a hit: at the top dose activity change, positive = activation, usual class: activators | 210,000 tested, 2.8% active; further: % of control where 0% means no effect; nearly all actives have a fitted effect of over 55% in size
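qHTS luciferase splicing reporter: luminescence rises when SMN2 exon 7 is included in transfected HEK293 cells. Compound exposure lasted 30-36 h at 37C, with 4.5 mM final sodium butyrate as control, followed by a ONE-Glo read.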
Rab9 prom act – activates the Rab9 promoter | Huh7 Rab9 promoter-luciferase reporter, luminescence, 24 h | Potency, µM (doses to about 9.22 µM), for inactives: at the highest dose activation, negative = inhibition, hits mostly activators | 320,000 tested, 2.8% active; further: % of control where 0% means no effect; nearly all actives have a fitted effect of over 60% in size
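Huh7 cells stably carrying a Rab9 promoter-luciferase reporter, 1500 cells per well in OP-MEM I with 10% FBS, treated with compound 24 hours at 37C. Luciferase activity read by luminescence after 10 minutes with Amplite reagent.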
p53 reactivation – mutant p53 re-activation in reporter cells | H1299 p53-A138V BP100-luciferase reporter, luminescence, 24 h | Potency, µM (top dose mostly 92.2 µM), without a hit: top-dose activity change, positive = activation, hits mostly activators | 320,000 tested, 0.063% active; further: % of control where 0% means no effect; nearly all actives have a fitted effect of over 45% in size
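H1299 (p53-null), stable ts p53-A138V + BP100-Luc; 1000 cells/well, Opti-MEM/10% FBS; cpd 4 pt, 1:5; 24 h, 37 deg C, 5% CO2; detection reagent 10 min RT; luminescence.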
FLuc modulator – counter-screen for miR-21 project: firefly luciferase inhibitors or activators; P08659; purified FLuc, Km substrates, luminescence inhibition; Potency, µM (titrated, usually from 57.5 µM), without a hit: at the top dose activity change, negative = inhibition, actives largely listed as inhibitors; 360,000 tested, 6.9% active; AID 588342;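 further: plate controls were vehicle for no effect and reference inhibitor for full effect; nearly all actives have a fitted effect of over 55% in size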
Target sequence (P08659 whole entry, looked up): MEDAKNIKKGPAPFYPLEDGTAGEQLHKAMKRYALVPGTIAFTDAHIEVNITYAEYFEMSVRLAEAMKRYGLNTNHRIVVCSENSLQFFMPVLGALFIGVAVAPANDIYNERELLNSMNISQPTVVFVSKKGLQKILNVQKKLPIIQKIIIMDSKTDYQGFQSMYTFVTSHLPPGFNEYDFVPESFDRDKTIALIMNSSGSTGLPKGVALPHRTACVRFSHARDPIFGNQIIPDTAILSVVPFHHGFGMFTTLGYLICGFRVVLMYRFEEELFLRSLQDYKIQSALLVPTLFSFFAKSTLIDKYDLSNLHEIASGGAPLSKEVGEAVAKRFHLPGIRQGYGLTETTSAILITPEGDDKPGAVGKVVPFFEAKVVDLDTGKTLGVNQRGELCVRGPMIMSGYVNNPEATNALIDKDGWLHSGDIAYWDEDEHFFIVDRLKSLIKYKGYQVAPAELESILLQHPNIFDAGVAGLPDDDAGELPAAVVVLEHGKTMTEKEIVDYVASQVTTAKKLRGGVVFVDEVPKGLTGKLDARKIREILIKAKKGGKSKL
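Purified P. pyralis luciferase, 10 nM final, with Km-level 10 uM D-luciferin and 10 uM ATP in 50 mM Tris acetate pH 7.5, 10 mM Mg acetate, 0.01% Tween-20, 0.05% BSA; 6-point qHTS titration about 60 µM downward; luminescence read.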
Active calls of the source: *; u = inconclusive; x = not tested or not shown; [ ] = remark or other dose. The call rests on the fitted dose curve; in most records, active means well fitted curve in the direction sought with a large enough effect; inconclusive means small, poorly fitted or top-dose-only effect, or another doubt; inactive means no such curve, though single readings can be large; an effect the other way counts as inactive or inconclusive. Potency means the concentration at half of the fitted maximal effect.

SMILES	NPC1 prom act	ELG1 genotoxic	SMN2 splice up	Rab9 prom act	p53 reactivation	FLuc modulator
CCOC(=O)COn1c(=O)c(-c2cc3ccccc3o2)[n+]([O-])c2ccccc21	u	u	14.1µM*	2.24µM*	27.4%	2.39µM*
CCOc1ncccc1C(=O)OCC(=O)Nc1ccc(-c2nc3ccc(C)cc3s2)cc1	0.447µM*	7.31µM*	1.58µM*	0.355µM*	x	5.36µM*
Cc1cccc(NC(=O)CSc2nc3ccccc3nc2N2CCC(C)CC2)c1	x	x	-24.2%	x	x	-1.0%
COc1ccc(C(CNc2nc(-c3cccnc3)nc3ccccc23)N(C)C)cc1 (stereo not given)	-3.0%	-3.3%	x	-0.5%	1.1%	3.8%
Oc1csc(Cc2nc(-c3ccc4ccccc4c3)cs2)n1	u	u	u	2.82µM*	4.0%	u
COc1cccc(NC(=O)C(=O)c2cn(CC(=O)N3CCCC3)c3ccccc23)c1	14.6%	-4.4%	x	18.4%	-2.5%	5.36µM*
C=C(C)C(=O)Nc1cccc(C2=NOC3(C2)C[C@@H](C(N)=O)N(C(=O)/C=C/C=C/C)C3)c1 (stereo not given in full)	-5.6%	0.6%	x	-6.6%	5.2%	7.1%
O=C(Nc1nc2cc3c(cc2s1)OCCO3)C1=COCCO1	-23.0%	u	x	-24.5%	-11.4%	0.0536µM*
COCCCN=C1NN=C(c2cc(C)n(Cc3ccccc3Cl)c2C)CS1	-4.1%	u	u	23.1%	17.8%	12µM*
O=C(Nc1ccc(NC(=O)c2cccc([N+](=O)[O-])c2)cc1)c1cccc([N+](=O)[O-])c1	16.2%	12.7%	x	14.9%	24.3%	-18.4%
Cn1c(=O)c2c(SCc3ccccc3)nc(C3CC3)nc2n(C)c1=O	-1.2%	4.1%	x	9.2%	-0.4%	-1.3%
Cc1ccc(-c2c(C(=O)N3CCN(c4ccc(F)cc4)CC3)oc(=O)c3ccccc23)cc1	x	x	-9.0%	x	x	-1.7%
Cc1cc(C)c2[nH]c(C(=O)Nc3ccc4c(c3)OCO4)cc2c1	u	1.3%	x	u	7.4%	12µM*
CC(C)(C)n1ncc2c(=O)n(Cc3c(F)cccc3Cl)cnc21	20.1%	-9.0%	-15.2%	3.6%	6.1%	23.9µM*
COc1ccc(CNC(=O)Cn2nc(C(F)(F)F)c3c2CCC3)cc1	5.6%	-5.6%	11.2µM*	-1.3%	-12.9%	1.0%
COC(=O)N/N=C(\C)c1cccs1	-1.9%	7.0%	x	-5.5%	7.2%	4.2%
O=C(Nc1nc(-c2ccco2)c(-c2ccco2)s1)c1cnccn1	-10.7%	-5.8%	x	-1.3%	8.1%	-4.3%
COc1ccc(N2CCN(C(=O)c3cn(C4CCCCC4)c(=O)c4c3c3ccccc3n4C)CC2)cc1	x	x	-0.3%	x	x	-0.8%
Cc1ccc2c(c1)COc1c3ccc(C(=O)NCC4CC4)cc3nn1-2	1.26µM*	9.3%	x	u	9.2%	5.36µM*
CCCCN1C(=O)CC(Nc2ccc(CC)cc2)C1=O (stereo not given)	12.3%	16.4µM*	u	24.7%	0.2%	13.5µM*
COc1ccc2nc(/C(C#N)=C\c3ccc(C(=O)O)cc3)[nH]c2c1	-2.4%	2.3%	x	0.9%	18.3%	23.9µM*
O=C(c1cc2cc([N+](=O)[O-])ccc2oc1=O)N1CCOCC1	-31.8%	-3.4%	x	-33.0%	-10.5%	2.39µM*
Cc1cnc(C(=O)OCC(=O)c2c[nH]c3ccccc23)cn1	-2.5%	2.7%	x	1.3%	2.0%	-9.7%
Cc1nc(SCC(=O)Nc2ccc3c(c2)OCO3)c(C#N)c2c1CCCC2	13.1%	u	-25.7%	19.6%	1.3%	1.1%
O=C(O)c1cc(N2N=C(C(F)(F)F)/C(=C/C=C/c3ccco3)C2=O)ccc1Cl	-3.9%	-2.1%	x	-3.2%	0.0%	23.9µM*
SMILES	NPC1 prom act	ELG1 genotoxic	SMN2 splice up	Rab9 prom act	p53 reactivation	FLuc modulator
CCn1nnnc1SCC(=O)Nc1nnc(C(C)C)s1	-2.3%	5.5%	0.398µM*	-5.4%	u	4.6%
COc1ccc(N=Nc2[nH]c3ccc(C)cc3c2O)cc1	7.2%	13.1%	0.0%[1.84 µM]	24.2%	u	-11.2%
COC(=O)Nc1nnc(/C=C/c2ccc(OC)cc2)s1	u	u	8.91µM*	3.55µM*	19.8%	6.01µM*
O=C(CSc1nnc(NC(=O)c2cccc(Br)c2)s1)NCC1CCCO1 (stereo not given)	u	u	x	x	11.5%	8.49µM*
COC(=O)[C@H](Cc1ccccc1)NC(=O)NCCc1ccccc1F	-1.0%	-1.6%	x	-4.4%	1.7%	4.0%
O=C(Cc1ccccc1[N+](=O)[O-])NCCCc1ccccc1	13.1%	7.1%	x	17.5%	x	-1.8%

Assay outcomes (PubChem)
